From PubChem BioAssay
This is a sample that favours compounds with a hit; in the whole collection about 0.28% have one here.
PI4K2A block – PI4K2A (human) kinase inhibition; Q9BTU6; purified PI4K2A, ADP-Glo luminescence, 1 h; active compounds read low; activity change, negative = inhibition, % at 76.9 µM; 420,000 compounds, 0.13% hits; AID 1346378; in the data active = activity change below about -50%; inconclusive = mostly about -30% to -49%;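 also: -100% = wells without enzyme as full effect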
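Compounds are screened against recombinant PI4K2A using PI as substrate and ATP, the latter dispensed at 300 microM. Reactions run one hour at ambient temperature before ADP-Glo detection; full inhibition defined by wells lacking enzyme.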
Tb PGK inh – inhibitors of T. brucei phosphoglycerate kinase; AID 602233; 380,000 compounds, 0.043% hits; P07378; PGK/GAPDH coupled, Kinase-Glo luminescence, 60 min; Potency, µM (highest dose often 57.5 µM), for the others: at the top dose activity change, negative = inhibition, usual class: inhibitors; also: potency is read from the fitted curve at half-maximal effect; % is scaled to controls: 0 for no effect and ±100 for the full control effect; nearly all actives have a fitted effect of over 60% in size
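Recombinant glycosomal PGK reaction used 1,3-bisphosphoglycerate generated in-well by GAPDH (100nM final) in 100mM TEA pH 7.6, 5mM MgCl2, 0.01% Tween-20. After 60 minutes at room temperature, ATP was read by Kinase-Glo Plus luminescence end-point.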
Pin1 inhibitor – human Pin1 inhibition. Pin1 FP peptide displacement, HiFluor488, 10 min. Potency, µM (doses to about 115 µM), without a hit: top-dose activity, negative = inhibition, most hits filed as inhibitors. 390,000 compounds, 0.009% hits. Q13526; active = well fitted inhibition curve with a large enough effect in the polarisation, with a control signal flat, not every such curve was filed as active; inconclusive = small, poorly fitted or top-dose-only effect, or effect the other way, or a change in a side signal; inactive = no such curve, though single readings can be large or run the other way; the % refers to the polarisation; also: potency is read from the fitted curve at half-maximal effect; % is scaled to controls: 0 for no effect and ±100 for the full control effect
USP2a inh – blocks human ubiquitin-specific protease USP2a; O75604; Potency, µM (series often up to 38.3 µM), for the others: at the highest dose activity change, negative = inhibition, hits mostly inhibitors; 330,000 compounds, 0.01% hits; USP2 core, Ub-CHOP2 coupled fluorogenic reporter, 485/531;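 also: potency is read from the fitted curve at half-maximal effect; plate controls were DMSO wells for no effect and full inhibition by NEM control for full effect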
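Deubiquitinase activity read as fluorescence (485/531 nm) after Ub-CHOP2 cleavage activates the enterokinase reporter on its substrate; USP2 core 10nM, Ub-CHOP2 and substrate 25nM each, 30min compound preincubation then 60min RT; data normalized to NEM, curves fitted.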
Tb PFK inh-1 – inhibitors of T. brucei phosphofructokinase; O15648; AID 485367; Potency, µM (highest dose often 57.5 µM), for inactives: at the top dose activity, negative = inhibition, usual class: inhibitors; T. brucei PFK, ADP-Glo luminescence; 330,000 compounds, 0.17% hits;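 also: potency is read from the fitted curve at half-maximal effect; 0% = uninhibited 1x PFK enzyme wells and -100% = no-enzyme wells; nearly all actives have a fitted effect of over 60% in size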
Target sequence (O15648 whole entry, looked up): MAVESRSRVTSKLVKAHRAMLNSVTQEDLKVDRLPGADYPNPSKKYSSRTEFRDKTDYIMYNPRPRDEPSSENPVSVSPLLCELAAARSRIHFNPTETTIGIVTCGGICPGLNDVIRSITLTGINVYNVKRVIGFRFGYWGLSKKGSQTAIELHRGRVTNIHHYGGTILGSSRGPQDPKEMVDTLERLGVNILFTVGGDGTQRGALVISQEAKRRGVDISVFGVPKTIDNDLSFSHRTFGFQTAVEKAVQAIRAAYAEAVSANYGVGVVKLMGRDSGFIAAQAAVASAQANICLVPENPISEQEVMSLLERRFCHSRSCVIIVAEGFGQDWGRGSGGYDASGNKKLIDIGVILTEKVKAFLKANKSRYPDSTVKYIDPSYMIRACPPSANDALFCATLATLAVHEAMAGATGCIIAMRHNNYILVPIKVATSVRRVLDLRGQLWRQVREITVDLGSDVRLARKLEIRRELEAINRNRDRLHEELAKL
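In TEA buffer at pH 8.0 with 5 mM MgCl2, enzyme (1.25 nM) converted F6P (0.5 mM) and ATP (0.1 mM) for 45 min at room temperature. ADP product was read by luciferase luminescence.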
Tb PFK KinaseGlo – Tb phosphofructokinase inhibition, orthogonal luminescence; shares compounds with Tb PFK inh-1; Tb PFK enzyme, ATP depletion, Kinase-Glo Plus luminescence; Potency, µM (doses to about 57.5 µM), for inactives: at the top dose inhibition; 1,100 compounds, 47% hits; AID 504636; calls by dose curve; also: potency is read from the fitted curve at half-maximal effect; nearly all actives have a fitted effect of over 60% in size
Tb PFK inh-2 – validation of T. brucei phosphofructokinase inhibitors; shares compounds with Tb PFK inh-1; purified T. brucei PFK, ADP-Glo luminescence, 45 min; 1,100 compounds, 41% hits; Potency, µM (doses to about 57.5 µM), inactives show top-dose activity change, negative = inhibition, most hits filed as inhibitors;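 also: potency is read from the fitted curve at half-maximal effect; plate controls were full PFK enzyme control for no effect and no enzyme control for full effect; nearly all actives have a fitted effect of over 60% in size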
Active calls of the source: *; i = inactive; ? = inconclusive; . = no result given; [ ] = remark or other dose. Unless noted, calls follow the shape of the dose curve; as a rule, active = well fitted curve in the direction sought with a large enough effect; inconclusive = small, poorly fitted or top-dose-only effect, or another doubt; inactive = no such curve, though single readings can be large; an effect the other way counts as inactive or inconclusive.

SMILES | PI4K2A block | Tb PGK inh | Pin1 inhibitor | USP2a inh | Tb PFK inh-1 | Tb PFK KinaseGlo | Tb PFK inh-2
O=C(O)c1ccc(-n2cccc2/C=C2/NC(=O)N(c3ccccc3)C2=O)cc1 | -9 | ? | -5% | 1% | ? | ? | 19µM*
COc1ccc(C(=O)COC(=O)/C=C/c2ccccc2)c(OC)c1 | -14 | 2% | ? | 2% | ? | ? | -14%
CNc1cc(CSC)nc(SCc2ccc(Cl)c(Cl)c2)n1 | -2 | 6%[11.5 µM] | 30% | 2% | 21µM* | 5.4µM* | 8.5µM*
CCOC(=O)c1c(-c2ccc(OC)cc2)csc1/N=C/C1C(=O)CCCC1=O | -1 | -7% | ? | -1% | ? | 1% | -1%
COc1ccccc1N1CCN(C(=O)C(C)CS(=O)(=O)c2ccc3c(c2)NC(=O)CS3)CC1 (stereo unspecified) | 2 | ? | 9% | 2% | 24µM* | 6µM* | ?
Cc1cc2c(s1)c1cnn(Cc3cc(F)cc(F)c3F)c(=O)c1n2C | . | . | 0% | . | . | . | .
CN1CCCC1CCNc1ncnc2ccc(-c3ccc4c(c3)OCO4)cc12 (stereo unspecified) | . | . | -6% | . | . | . | .
COc1cc(/C=C/c2cccc[n+]2C)ccc1OCC(=O)Nc1ccccc1C | 1 | -6% | 1% | -1% | 2% | . | .
Cn1c2cc(Br)sc2c2cnn(Cc3ccccc3F)c(=O)c21 | . | . | -1% | . | . | . | .
CCn1cc(/C=N\NC(=O)c2ccc(Cl)cc2)cn1 | 3 | -7% | 1% | -1% | 0% | . | .
NS(=O)(=O)c1cccc(NC(=O)COc2ccc([N+](=O)[O-])cc2)c1 | -1 | 9% | 3% | -7% | 7.6µM* | 21µM* | 13µM*
O=C1C2CC=C(Cl)CC2C(=O)N1CCCCCCN1C(=O)C2CC=C(Cl)CC2C1=O (stereo unspecified) | -6 | . | . | 2% | ? | ? | ?
CCN(CC)CCN | 0 | . | . | . | . | . | .
O=[N+]([O-])c1ccccc1NCc1ccc(O)c2ncccc12 | . | . | -7% | . | . | . | .
Cc1ccc2c(=O)cc(C(=O)Nc3ccc(S(=O)(=O)Nc4nc(C)cc(C)n4)cc3)oc2c1 | -5 | -1% | -3% | . | . | . | .
Cc1c(-c2ccc(Cl)cc2)oc(=O)c2c(N)n(-c3ccccc3)nc12 | -4 | -17% | ? | 1% | ? | ? | ?
CNc1cccccc1=S | ? | -7% | ? | ? | 12µM* | ? | ?
Cc1nc(SCc2ccc(Cl)c(Cl)c2)n[nH]1 | 1 | -1% | -6% | 0% | 21µM* | 12µM* | ?
Cc1cccc(C(=O)OCC(=O)c2ccc(CC(=O)N3CCOCC3)s2)c1C | -12 | -16% | 3% | -4% | ? | ? | -17%
CC(CNc1ccccc1O)C(=O)O (stereo unspecified) | -7 | ? | ? | 0% | 24µM* | ? | ?
Cc1noc(NS(=O)(=O)c2ccc(NC(=O)COc3ccc(C#N)cc3)cc2)c1C | 1 | 11% | -1% | 3% | 13µM* | 6.7µM* | 21µM*
COc1ccc(C(=O)COC(=O)/C=C/c2ccccc2)cc1 | -3 | 12% | 1% | -10% | 1% | . | .
C/C(=C(\CCO)SS/C(CCO)=C(\C)N(C=O)Cc1cnc(C)nc1N)N(C=O)Cc1cnc(C)nc1N | -2 | . | . | . | . | . | .
O=C(O)C1OC(Oc2cc3oc(-c4ccccc4)cc(=O)c3c(O)c2O)C(O)C(O)C1O (stereo unspecified) | -5 | -1% | ? | 0% | 6.7µM* | ? | 9.5µM*
Cc1ccccc1N(C)C1=N[S+](=O)([O-])c2ccccc21 | . | . | -10% | . | . | . | .
Cc1cc(C)c(NC(=S)NCC2CCN(C(C)c3ccccc3)C2)c(C)c1 (stereo unspecified) | 4 | -8% | -3% | 3% | ? | 7.6µM* | 15µM*
